Assay results published in PubChem BioAssay (NCI).
Compounds without any hit were thinned out: in the full panel of roughly 83,000, 20% have a hit.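 A percent growth of 40 corresponds to 60% growth inhibition; 0 means no net growth; -100 means all cells died. Active threshold: below 10.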 Unmarked numbers belong to inactive results. Active and inactive are the calls of the source.

Columns and labels:
Test in all cases: NCI-60 one-dose screen, 48 h (100 = growth as untreated, 0 = no growth, -100 = all killed)
Conditions in all cases: 10 µM unless noted
NCI-H23 lung = tested on: NCI-H23 lung
NCI-H226 lung = tested on: NCI-H226 lung
NCI-H322M lung = tested on: NCI-H322M lung
HOP-62 NSCLC = tested on: HOP-62 NSCLC
HOP-92 NSCLC = tested on: HOP-92 NSCLC
NCI-H522 lung = tested on: NCI-H522 lung
A549/ATCC NSCLC = tested on: A549/ATCC NSCLC
786-0 renal = tested on: 786-0 renal
COLO 205 colon = tested on: COLO 205 colon
DU-145 prostate = tested on: DU-145 prostate
K-562 leukemia = tested on: K-562 leukemia
MALME-3M melanoma = tested on: MALME-3M melanoma
MDA-MB-231 breast = tested on: MDA-MB-231 breast
RXF 393 renal = tested on: RXF 393 renal
SF-268 CNS = tested on: SF-268 CNS
SF-295 CNS = tested on: SF-295 CNS
SF-539 CNS = tested on: SF-539 CNS
UACC-257 melanoma = tested on: UACC-257 melanoma
M14 melanoma = tested on: M14 melanoma
NCI-H460 lung = tested on: NCI-H460 lung

Compound | growth (NCI-H23 lung) | growth (NCI-H226 lung) | growth (NCI-H322M lung) | growth (HOP-62 NSCLC) | growth (HOP-92 NSCLC) | growth (NCI-H522 lung) | growth (A549/ATCC NSCLC) | growth (786-0 renal) | growth (COLO 205 colon) | growth (DU-145 prostate) | growth (K-562 leukemia) | growth (MALME-3M melanoma) | growth (MDA-MB-231 breast) | growth (RXF 393 renal) | growth (SF-268 CNS) | growth (SF-295 CNS) | growth (SF-539 CNS) | growth (UACC-257 melanoma) | growth (M14 melanoma) | growth (NCI-H460 lung)
O=c1ccn(-c2ncnc3nc[nH]c23)cc1 | 92.1% | 88.8% | 97.5% | 89.8% | 72.9% | 80.4% | 35.8% | 97.1% | 101% | 101% | 89.9% | 68.8% | 101% | 79.6% | 95.2% | 115% | 96.4% | 3.23% (active) | – | –
COC(=O)C1CCCN1C(=O)[C@@H]1CCCN1C(=O)[C@H](Cc1c[nH]c2ccccc12)NC(=S)Nc1cc(C(F)(F)F)cc(C(F)(F)F)c1 (some centres not stated) | 69% | 75.7% | 74.7% | 80.2% | 17% | 46% | 37.1% | 37.6% | 66.5% | 52.5% | 38.3% | 81.7% | 14.4% | 43.7% | 51.5% | 25.1% | 55.4% | 62.4% | 60.9% | –
O=C1/C(=C/c2ccc(Cl)cc2)CN(Cc2cn(CCNc3ccnc4cc(Cl)ccc34)nn2)C/C1=C\c1ccc(Cl)cc1 | -71.3% (active) | -70.6% (active) | -87% (active) | -100% (active) | -75% (active) | -99.4% (active) | -85.1% (active) | -88.7% (active) | -100% (active) | -97.3% (active) | -34.5% (active) | -69.5% (active) | -43.2% (active) | -94.5% (active) | -78% (active) | – | -97% (active) | -92.1% (active) | -70.5% (active) | –
CC(=O)Nc1ccc(S(=O)(=O)n2ccc(-c3ccc4c(c3)CCC(C)(C)O4)n2)cc1 | 56.6% | 52.4% | 89% | 94.4% | 69.8% | 54% | 57.8% | 79.8% | 88.8% | 83.5% | 36.7% | 82.5% | 88.6% | – | 77.3% | 60.2% | 73.8% | 46% | 64.7% | –
Cc1c(C(=O)/C=C/c2csc3ccccc23)[n+](=O)c2ccccc2n1[O-] | – | 78.1% | 81.8% | 98.7% | – | 6.66% (active) | 61.7% | 88.3% | 73.4% | -3.03% (active) | 21.7% | 125% | 64.2% | 13.1% | 44% | 84.6% | 89.2% | 81.5% | 62.9% | 66.6%
ClC(Cl)c1nc(-c2cccnc2)n2nc(-c3ccccc3)cc2n1 | – | 66.2% | 46.2% | 5.17% (active) | -0.78% (active) | -20.3% (active) | -16.8% (active) | 82.3% | -52.6% (active) | -21.7% (active) | 6.07% (active) | -4.43% (active) | 17.3% | -51% (active) | 23% | 0.57% (active) | 60.8% | 96.4% | 71% | -32.5% (active)
Cc1ccc(C(=O)NCCCNc2nccc(-n3ccc4cccnc43)n2)cc1 | – | 93.4% | 91.6% | 104% | 96.4% | 88% | 93.4% | 93.7% | 103% | 96.5% | 92.1% | 111% | 104% | 102% | 94.7% | 96% | 99.2% | 107% | 102% | 109%
O=[N+]([O-])c1cc(S(=O)(=O)Oc2ccccc2)ccc1Cl | – | 75.3% | -13.3% (active) | 54% | 24.1% | 14.3% | 88.4% | 24.1% | 5.56% (active) | -81% (active) | 1.22% (active) | -68.8% (active) | 40.7% | 35% | 24.2% | 28.7% | – | 45.4% | -21.5% (active) | 1.7% (active)
